These results are taken from PubChem BioAssay (NCI).

Test in all cases: NCI-60 one-dose screen, 48 h (100 = growth as untreated, 0 = no growth, -100 = all killed)
Conditions in all cases: 10 µM unless noted

For assay [1], the system named is DU-145 prostate.
The subject of assay [2] is MALME-3M melanoma.
Assay [3] has as its system MDA-MB-231 breast.
The test system of assay [4] is RXF 393 renal.
Assay [5] has as its system SF-268 CNS.
For assay [6], the system named is SF-295 CNS.
Assay [7] relates to SF-539 CNS.
The test system of assay [8] is UACC-257 melanoma.
Assay [9] concerns M14 melanoma.
The test system of assay [10] is K-562 leukemia.

Compounds without any hit were thinned out: in the full panel of roughly 83,000, 20% have a hit.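 Testing used 96-well plates and a 48-hour single-concentration exposure. Example: -40 means 40% of the starting cells died.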 Unmarked numbers belong to inactive results. Calls of active or inactive are those of the source. Rule for the calls: active = growth percent below 10; inactive = the rest.

`NC(=NCCCC1(c2ccccc2)CCCC1)Nc1ccc(Cl)cc1`: the growth is 37.8% in assay [1]; -48.9% (active) in [2]; 1.92% (active) in assay [3]; 51.7% in [4]; 58.5% in [5]; 10% in assay [6]. For the same compound, the growth in [7] is 51.3%; in assay [8], 26.4%; in assay [9] it was -65.5% (active).
For the compound `CC(=O)c1cc2c(N)c(C(=O)Nc3cccc4ccccc34)sc2nc1C`, the growth in assay [1] is 15.5%; in [2], 56.2%; in assay [3], 26.2%; in assay [4] it was 10.4%; in [5], 56.3%; in [6], 19.8%. Moreover, the growth was -15% (active) in [7], 59.8% in assay [8] and 3.93% (active) in assay [9].
On to `Cn1ccnc1C(=O)/C=C/c1ccc(CC(=O)Nc2ccccc2)cc1`, for which the growth is 10.3% in assay [1]; 72.8% in assay [2]; 12.6% in [3]; 12.1% in assay [4]; 10.6% in assay [5]; 26.2% in [6]. For the same compound, the growth in assay [7] is -18.5% (active); in [8] it was 78.7%; in assay [9], 27.8%.
As to `COc1ccc2c(c1)CC/C(=C\c1cncc(Br)c1)C2=O`, the growth in [1] is 102%; in assay [2], 106%; in assay [3], 94.5%; in assay [4], 98.4%; in assay [5], 97.1%; in assay [6], 94.5%. The figures for the growth in assay [7], in assay [8] and in assay [9] were 93.2%, 112% and 92.9%, respectively.
As to `Cc1cc2nc3[nH]c4ccccc4c3nc2cc1C`, the growth is 79.4% in assay [1]; 76.6% in [2]; 64.4% in assay [3]; 74.6% in assay [5]; 102% in assay [6]; 70.7% in assay [7]. In [9], the growth was 101%.
Turning to `CC/C=C\C[C@H]1C/C=C2/C(=O)C=C[C@H]2C/C=C\CCCC(=O)O1`, the growth in assay [1] was 15%; in [2], 75.1%; in assay [3], 40.5%; in assay [4], 36.6%; in assay [5], 39.9%; in assay [6] it was 23.3%. Further, the figures for the growth in assay [7], in assay [8] and in assay [9] were 14.7%, 47.1% and 19.1%, respectively.
For the compound `O=C1C=CC(=O)N1c1ccc2c(c1)Cc1cc(F)ccc1-2`, the growth in assay [1] was 112%; in assay [2] it was 94.4%; in [3], 92.3%; in [4] it was 92.2%; in assay [5], 99.7%; in assay [7], 101%. Further, the growth in [8] was 64.7%; in [9], 107%.
Take `CC(=O)OCCC/C(=C/c1cc2ccccc2c2ccccc12)[N+](=O)[O-]`: the growth in assay [1] was -100% (active); in assay [2], -71% (active); in [3] it was -54.3% (active); in assay [5] it was -89.6% (active); in assay [6], 7.66% (active); in assay [7] it was -100% (active). Also, the growth in [9] is -69.9% (active).
Turning to `O=C1/C(=C/c2ccc(OCCCOc3ccc(Cl)cc3)cc2)N=C2SCCCN12`, the growth in [1] is 94.5%; in assay [2], 122%; in assay [3], 77.3%; in assay [4], 110%; in [5], 100%; in [6], 66.7%. Further, the figures for the growth in [7], in [8] and in assay [9] were 97%, 102% and 95.9%, respectively.
As for `COc1ccc(NC(=O)c2ccc(/C=C/C(=O)c3ncc[nH]3)cc2)cc1`, the growth in assay [1] is 34.1%; in assay [2], 95.1%; in [3], 91.6%; in assay [4], 76.9%; in assay [5], 72.4%; in [6] it was 88.4%. Moreover, the growth in assay [7] was 64.1%; in [8] it was 97.8%; in assay [9] it was 87.3%.
Regarding `Cc1cc(N2CCCCC2)nc(NC2CCCC(Nc3ccnc4cc(Cl)ccc34)C2)n1` (configuration not stated), the growth in assay [1] is 1.31% (active); in assay [2], -86% (active); in assay [3], -89.8% (active); in assay [4], -81.2% (active); in assay [5] it was -59.6% (active); in assay [6] it was -76.7% (active). Further, the growth in [7] is -92.8% (active); in assay [8] it was -90.9% (active); in assay [9] it was -86.5% (active).
`CN(C)[C@@H]1C(=O)C(C(=O)NCc2nc3[nH]cnc(=S)c3[nH]2)=C(O)[C@@]2(O)C(=O)C3=C(O)c4c(O)cccc4[C@@](C)(O)[C@H]3C[C@@H]12`: the growth in assay [1] was 42.6%; in [2], 69.4%; in [3] it was 47.5%; in assay [5], 76.1%; in [6], 27.1%; in [7], 31.8%.
As to `CCNC(=O)Oc1ccc(/C(=C(\C)c2ccc(Cl)cc2)c2ccc(OCCN3CCCCC3)cc2)cc1`, the growth in [1] was 72.8%; in assay [2], -8.7% (active); in assay [3] it was 51.8%; in [4], 49.1%; in [5], 55%; in assay [6], 42.7%. The growth was 47.8% in assay [7], -33.9% (active) in assay [8] and -46.5% (active) in assay [9].
For the compound `O=C(Cc1ccc(/C=C/C(=O)c2ncc[nH]2)cc1)Nc1ccccc1`, the growth is 17.8% in assay [1]; 98.2% in assay [2]; 70.7% in assay [3]; 42.9% in assay [4]; 51.5% in [5]; 69.7% in [6]. In addition, the figures for the growth in assay [7], in [8] and in assay [9] were -23.3% (active), 97.2% and 73.6%, respectively.
As to `CCCCC(=O)OCC1OC(n2cnc3c(=S)nc[nH]c32)C(OC(=O)CCCC)C1OC(=O)CCCC` (configuration not stated), the growth is 32% in [1]; 49.5% in assay [2]; 35.6% in [3]; 39% in assay [5]; 30.3% in assay [6]; 20.2% in assay [7]. In assay [9], the growth is 10.4%.
For the compound `CCCCn1cnc2c(Sc3c([N+](=O)[O-])ncn3C)nc(N)nc21`, the growth in assay [1] is 99.6%; in assay [2] it was 93.9%; in assay [3], 97.9%; in assay [4] it was 102%; in assay [5], 102%; in assay [7] it was 105%. In addition, the growth in assay [8] was 84.1%; in [9], 102%.
As for `Cc1cc(N2CCN(C)CC2)nc(NC2CCCC(Nc3ccnc4cc(Cl)ccc34)C2)n1` (configuration not stated), the growth in assay [1] is 16.9%; in assay [2], -82.9% (active); in [3], -76.4% (active); in assay [4] it was -62.2% (active); in [5] it was -2.4% (active); in assay [6], -71.8% (active). Further, the growth in assay [7] was -84.3% (active); in assay [8] it was -73.6% (active); in assay [9], -86.4% (active).
Turning to `NC(N)=N/N=C(/c1ccccc1)c1ccc(F)cc1`, the growth is -19.7% (active) in assay [1]; 36.5% in [2]; -18.9% (active) in assay [3]; 14.2% in assay [5]; 3.89% (active) in assay [6]; -33.5% (active) in assay [7]. In assay [9], the growth was -3.19% (active).
Take `COc1ccc(-c2cc(-c3ccc(Nc4ccnc5cc(Cl)ccc45)cc3)nc(N3CCOCC3)n2)cc1`: the growth in assay [1] is 21.7%; in assay [2] it was -39.1% (active); in assay [3], 52.4%; in assay [4] it was 34.9%; in assay [5], 72.1%; in [6], 94.6%. The growth was -41.1% (active) in [7], 79% in assay [8] and 12.9% in assay [9].
Regarding `COC(=O)c1ccc(Cn2cnc3c(N)ncnc32)cc1`, the growth in assay [10] was 89.4%; in [3], 87.7%; in assay [4], 102%; in [5], 114%; in assay [6], 109%; in assay [7], 92.1%. Also, the growth in assay [8] was 116%; in assay [9], 110%.
As to `CC(=O)Oc1ccc(Cl)cc1CN(C(C)=O)C1CCCCC1`, the growth was 125% in assay [1]; 111% in assay [2]; 105% in assay [3]; 101% in assay [4]; 100% in assay [5]; 111% in assay [7]. The growth in [8] was 81.3%.
For `NCCNc1nc(Nc2ccc(-c3nc4ccccc4[nH]3)cc2)c2cn[nH]c2n1`, the growth in [1] was 90.9%; in assay [2], 68%; in assay [3], 18.8%; in [4] it was 43%; in [5], 68.1%; in [6], 62.9%. The values for the growth in assay [7], in assay [8] and in assay [9] were -9.77% (active), 104% and 96.1%, respectively.
